# In PMC4242493, “Sequence specificity incompletely defines the genome-wide occupancy of Myc”:
# In all, about 33,000 sequences were measured (“normalized occupancy”: median about 0.075, highest 2% from about 0.095 on). Many of the other results were omitted from the sample, so the highest values are more common in it than they were.
# Biological target: MaxL homodimer (Homo sapiens, UniProt P61244 1-160)
# Assay: universal protein-binding microarray (PBM); PBS-based mixture, 10 nM His-tagged protein dimer, 2% milk, 200 ng/uL BSA, 50 ng/uL salmon testes DNA, 0.02% TX-100; detection with Alexa 488 anti-His antibody;; high values mean tight binding
# Settings: protein: recombinant; tags: C-terminal His-tag (pET21a); chain copies: 2; dsDNA, one strand shown
# Method in brief: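 Binding occupancy is a fluorescence intensity normalised to the intensity of the highest-ranked sequence word. Those intensities came from 8-mers on Agilent 4 x 44 K 'all 10-mer' universal arrays incubated with 10 nM His-tagged protein dimer. Bound protein was detected with 10 ng/μL fluorophore-conjugated anti-His antibody before scanning on a GenePix 4400A.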
# Chain of MaxL homodimer (P61244 whole entry): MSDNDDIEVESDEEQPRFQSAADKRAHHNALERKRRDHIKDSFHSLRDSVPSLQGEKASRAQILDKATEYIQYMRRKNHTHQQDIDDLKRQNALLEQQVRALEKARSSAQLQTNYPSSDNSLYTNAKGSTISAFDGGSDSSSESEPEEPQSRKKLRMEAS
row,Sequence,binding signal [normalized occupancy]
1,AGCATATG,0.103
2,AAGGTGAC,0.0729
3,GCGTGCAC,0.109
4,AAGCGTGA,0.0961
5,ACATGCGG,0.129
6,ACACGTCG,0.0849
7,AGTAGTAG,0.0786
8,ATCATGTC,0.0895
9,CGGGTGGC,0.0775
10,CAGCGGTA,0.0751
11,AACACGCT,0.0974
12,ATATGGCG,0.0846
13,CATGCTAC,0.0953
14,AGGTCACG,0.082
15,AAACATCC,0.0762
16,CATGCTCA,0.099
17,GGATGCTA,0.0763
18,AAATGGGT,0.0763
19,ATAACATC,0.0807
20,GCGTGCCC,0.0965
21,CACCCACG,0.0964
22,GCGAACTA,0.0739
23,AAAGTGAA,0.0782
24,CCCATGTA,0.0872
25,CACGTGAC,0.464
26,GATGTTGC,0.0781

row,Sequence,binding signal [normalized occupancy]
1,AGCTCCAA,0.0722
2,AAGCGTCA,0.0737
3,CCACGCGG,0.32
4,GCATAAGA,0.0799
5,CACGTTGA,0.115
6,CGGAGGTA,0.0743
7,AAGAACTC,0.0732
8,AAACTCAT,0.0797
9,CGGCGTGA,0.0839
10,CTGTGTGC,0.0783
11,AAACGTGC,0.101
12,ATAACACA,0.0874
13,CTTGTGTA,0.0811
14,AAGACTAT,0.0779
15,AGCCAACA,0.0808
16,GAGGAGAA,0.0783
17,ACACGAGC,0.0815
18,AGGCGTCA,0.0742
19,GAAACGCC,0.0758
20,CCCTGCGG,0.0745
21,ATGTTCAG,0.0809
22,CAGGTGTA,0.0957
23,GGTCTTAA,0.075
24,ACGCGCGA,0.0786
25,AACTAATT,0.0744
26,AACGACTG,0.0722

row,Sequence,binding signal [normalized occupancy]
1,AGATGTTG,0.0819
2,ACCTTATG,0.0812
3,AGCACGCT,0.104
4,ACTGTTCA,0.073
5,CGCGTGAC,0.134
6,ATTAAAGA,0.0773
7,AGCAGATC,0.077
8,AGCGTTGC,0.0728
9,GCGTGACC,0.103
10,CTTTTCGA,0.0725
11,GAGACATA,0.0802
12,AGGTGCTC,0.0817
13,ATGCATCG,0.0835
14,CCGTGTAG,0.0808
15,ATGCTGGC,0.0864
16,AAATGTTG,0.0794
17,ACACGCCA,0.0895
18,ACAGCGTC,0.0731
19,CCCACGCC,0.099
20,CATATGTC,0.0943
21,GGCGTGGA,0.0968
22,ACCACACG,0.0972
23,TGCCCAAA,0.0731
24,AGGCTCAT,0.0751
25,ACGTGTAA,0.1
26,CGTGTGAC,0.0871

row,Sequence,binding signal [normalized occupancy]
1,ACGCACGG,0.0828
2,GCGCACGC,0.0964
3,AACACGCA,0.0915
4,ATCGTGTC,0.0864
5,AGGACATA,0.0758
6,GATGCTAA,0.0749
7,AACACGTC,0.0786
8,ACCACGTC,0.0945
9,AATTTCTA,0.0767
10,ATGTGGCG,0.0879
11,AAGCACTA,0.0755
12,GGGCGTGA,0.0932
13,AGGATGTG,0.0831
14,AATGTTTA,0.0748
15,AGTGCACA,0.0838
16,AGCATGCC,0.112
17,CATGCATC,0.0997
18,GTGCATAA,0.0861
19,AATGTGGC,0.0898
20,AATCCACG,0.0813
21,CTGCATGC,0.1
22,CGGACGCA,0.0735
23,TCGACAGA,0.0736
24,CTTGTGCC,0.0778
25,GTACGTGA,0.078
26,AACCCATG,0.0961

row,Sequence,binding signal [normalized occupancy]
1,ACATGAGC,0.0906
2,CGACCCAC,0.0808
3,GTGAGTCA,0.0793
4,AACGCGTA,0.0792
5,AAAGCACG,0.0922
6,AGCAGACA,0.0774
7,CCCCACGG,0.0843
8,AGATGTTA,0.0811
9,CGCCCCCC,0.0791
10,AGATGCTA,0.0746
11,GACGAGAC,0.0761
12,ACATGCAA,0.0826
13,CCTTAGGC,0.0728
14,ACACACAC,0.0915
15,CACCTGAG,0.0741
16,GGGTGGGA,0.085
17,ACACATCA,0.0839
18,ACGTGGTG,0.1
19,ACCGTGAC,0.0781
20,ATAGCATA,0.0872
21,ATAAAAGG,0.0778
22,ACGATTAG,0.0719
23,CCGTCCTC,0.0798
24,ATGTGAGA,0.0969
25,TAACGTGA,0.0935
26,CCCATGAG,0.0921

row,Sequence,binding signal [normalized occupancy]
1,CGAGGGCA,0.0765
2,CTGGTCAC,0.0773
3,ATAATGAC,0.0804
4,CACACACG,0.0916
5,CAATTCTA,0.0752
6,ACGCTGTG,0.0735
7,AATATGCG,0.0761
8,ACACGATA,0.0824
9,AACTCACT,0.0726
10,ACACGCGT,0.13
11,CATGTGTA,0.131
12,GAGTCTGA,0.0726
13,ATCATGGA,0.0834
14,CTGAATAC,0.0791
15,CAACATGC,0.094
16,AACGTTTC,0.0739
17,ACATTTGA,0.0788
18,CCTGCAGG,0.074
19,CCAATCTA,0.073
20,ATACACGC,0.102
21,AGGCATGA,0.091
22,AATATGGC,0.0866
23,AGATTGGA,0.0757
24,ATGGAAGC,0.0783
25,CAGTGATG,0.0746
26,GCGTGATA,0.1

row,Sequence,binding signal [normalized occupancy]
1,ACATGGAT,0.101
2,AATCGTTA,0.0761
3,AGACATGA,0.0878
4,ATGCCCAG,0.0765
5,CTAGTGGC,0.0765
6,AGCTCGTG,0.0836
7,ATGTCACG,0.101
8,ACAACTGT,0.0734
9,GGAGAGCA,0.0742
10,ACGTTGAA,0.083
11,AGCGTGGC,0.108
12,AATGTACG,0.0761
13,ACGGCATG,0.103
14,GCATGCCC,0.105
15,CGTAACGC,0.0778
16,AAGTGTCT,0.073
17,ATAAATAG,0.0754
18,GCACCAGC,0.0755
19,ACATGCGC,0.109
20,AGTGTTAC,0.0737
